Measurements published in PubChem BioAssay (NCI).
Compounds without any hit were thinned out: in the full panel of roughly 83,000, 20% have a hit.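 Treatment: one concentration, 48 hours, 96-well format. Scoring: percent growth, with anything below 10 considered active.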 The source made the active and inactive calls.

Columns and labels:
Test in all cases: NCI-60 one-dose screen, 48 h (100 = growth as untreated, 0 = no growth, -100 = all killed)
Conditions in all cases: 10 µM unless noted
SR leukemia = tested on: SR leukemia
RPMI-8226 leukemia = tested on: RPMI-8226 leukemia
OVCAR-8 ovarian = tested on: OVCAR-8 ovarian
OVCAR-5 ovarian = tested on: OVCAR-5 ovarian
OVCAR-4 ovarian = tested on: OVCAR-4 ovarian
SK-OV-3 ovarian = tested on: SK-OV-3 ovarian
IGROV1 ovarian = tested on: IGROV1 ovarian
OVCAR-3 ovarian = tested on: OVCAR-3 ovarian
HS 578T breast = tested on: HS 578T breast
NCI/ADR-RES ovarian = tested on: NCI/ADR-RES ovarian
T-47D breast = tested on: T-47D breast
BT-549 breast = tested on: BT-549 breast
MDA-MB-435 melanoma = tested on: MDA-MB-435 melanoma
SW-620 colon = tested on: SW-620 colon
MCF7 breast = tested on: MCF7 breast
HCT-116 colon = tested on: HCT-116 colon
HCC-2998 colon = tested on: HCC-2998 colon
KM12 colon = tested on: KM12 colon

Measured: growth

CC1=CNNc2c3ncnc-3ncn21
inactive: SR leukemia 97.4% | RPMI-8226 leukemia 103% | OVCAR-8 ovarian 107% | OVCAR-5 ovarian 101% | OVCAR-4 ovarian 111% | SK-OV-3 ovarian 103% | IGROV1 ovarian 108% | OVCAR-3 ovarian 105% | HS 578T breast 110% | NCI/ADR-RES ovarian 105% | T-47D breast 101% | BT-549 breast 106% | MDA-MB-435 melanoma 111% | SW-620 colon 102% | MCF7 breast 111% | HCT-116 colon 102% | HCC-2998 colon 102% | KM12 colon 103%

Cc1nc(Nc2cccnc2)sc1C(=O)/C=C/c1ccc(Cl)cc1
inactive: OVCAR-8 ovarian 14.9% | OVCAR-5 ovarian 37.3% | OVCAR-4 ovarian 82.4% | SK-OV-3 ovarian 81.3% | IGROV1 ovarian 14.9% | HS 578T breast 98.9% | NCI/ADR-RES ovarian 35.4% | T-47D breast 24.8% | BT-549 breast 15.2% | MCF7 breast 13.2% | HCT-116 colon 26.8% | HCC-2998 colon 84.8% | KM12 colon 12.9%
active: SR leukemia 6.11% | RPMI-8226 leukemia -4.94% | OVCAR-3 ovarian 7.38% | MDA-MB-435 melanoma 5.05% | SW-620 colon 6.92%

COc1ccc(/C=C/C(=O)OCC(=O)NNC(=O)c2ccccc2)cc1OC
inactive: SR leukemia 71.8% | RPMI-8226 leukemia 79.7% | OVCAR-8 ovarian 102% | OVCAR-5 ovarian 113% | OVCAR-4 ovarian 101% | SK-OV-3 ovarian 113% | IGROV1 ovarian 87.8% | OVCAR-3 ovarian 99.8% | HS 578T breast 103% | NCI/ADR-RES ovarian 116% | T-47D breast 101% | BT-549 breast 98.6% | MDA-MB-435 melanoma 104% | SW-620 colon 98.4% | MCF7 breast 85.6% | HCT-116 colon 103% | HCC-2998 colon 127% | KM12 colon 115%

COc1cc(-c2n[nH]nc2-c2ccc3c(c2)OCCO3)cc(OC)c1OC
active: SR leukemia 9.29% | RPMI-8226 leukemia 0.653% | OVCAR-8 ovarian 9.51% | SK-OV-3 ovarian 3.32% | OVCAR-3 ovarian -33.9% | NCI/ADR-RES ovarian 2.71% | MDA-MB-435 melanoma -11.4% | MCF7 breast 9.04% | HCT-116 colon 8.07% | KM12 colon 9.43%
inactive: OVCAR-5 ovarian 11.7% | OVCAR-4 ovarian 34.8% | IGROV1 ovarian 21.9% | HS 578T breast 12.7% | T-47D breast 40.5% | BT-549 breast 12% | SW-620 colon 19.4% | HCC-2998 colon 10.1%

COc1ccc(S(=O)(=O)NCCNc2nccc(-c3c(-c4ccccc4)nc4sccn34)n2)cc1
inactive: SR leukemia 12.8% | RPMI-8226 leukemia 27.4% | OVCAR-8 ovarian 26.7% | OVCAR-5 ovarian 73.8% | OVCAR-4 ovarian 27.8% | SK-OV-3 ovarian 23% | OVCAR-3 ovarian 12.4% | HS 578T breast 47% | NCI/ADR-RES ovarian 17.1% | T-47D breast 10.9% | BT-549 breast 34.7% | MDA-MB-435 melanoma 11.2% | SW-620 colon 36.5% | HCC-2998 colon 60.7%
active: IGROV1 ovarian 6.6% | MCF7 breast 4.01% | HCT-116 colon 9.81% | KM12 colon 9.45%

O=C(CNc1c(Cl)cccc1Cl)Nc1ccc(-c2nc3ccccc3s2)cc1
active: T-47D breast -19%
inactive: SR leukemia 10.7% | RPMI-8226 leukemia 59.8% | OVCAR-8 ovarian 66.7% | OVCAR-5 ovarian 110% | OVCAR-4 ovarian 17.5% | SK-OV-3 ovarian 97.8% | IGROV1 ovarian 49.3% | OVCAR-3 ovarian 54.4% | HS 578T breast 87.2% | NCI/ADR-RES ovarian 64% | BT-549 breast 22% | MDA-MB-435 melanoma 67.9% | SW-620 colon 35.3% | MCF7 breast 14.6% | HCT-116 colon 29.9% | HCC-2998 colon 35.6% | KM12 colon 91.3%

COc1ncc(-c2ccc3ncnc(Nc4cccc(Cl)c4)c3c2)cc1NS(=O)(=O)C1CC1
inactive: SR leukemia 46.9% | RPMI-8226 leukemia 26.7% | OVCAR-8 ovarian 41.7% | OVCAR-5 ovarian 28% | OVCAR-4 ovarian 34.8% | OVCAR-3 ovarian 20.1% | HS 578T breast 13.6% | NCI/ADR-RES ovarian 40.8% | MDA-MB-435 melanoma 47.9% | SW-620 colon 51.1% | HCT-116 colon 49.2% | HCC-2998 colon 59.9% | KM12 colon 69.7%
active: SK-OV-3 ovarian 8.08% | IGROV1 ovarian -38.6% | T-47D breast -1.98% | BT-549 breast 2.9% | MCF7 breast 7.65%

COc1ccc(Cn2cc(COc3cc(/C=C/C(=O)c4cc(OC)c(OC)c(OC)c4)ccc3OC)nn2)cc1
inactive: OVCAR-8 ovarian 46.6% | OVCAR-5 ovarian 81.3% | OVCAR-4 ovarian 51% | SK-OV-3 ovarian 72% | IGROV1 ovarian 88.8% | OVCAR-3 ovarian 54.3% | HS 578T breast 83.3% | NCI/ADR-RES ovarian 46.2% | T-47D breast 65.4% | BT-549 breast 30.8% | MDA-MB-435 melanoma 12.5% | SW-620 colon 19.8% | MCF7 breast 21.3% | HCT-116 colon 17.9% | HCC-2998 colon 110% | KM12 colon 15.8%
active: SR leukemia 5.65% | RPMI-8226 leukemia -2.32%

O=C1CCCCN1CCCCC#Cc1ccccc1C#Cc1ccc([N+](=O)[O-])cc1
inactive: SR leukemia 18.1% | OVCAR-8 ovarian 55.4% | OVCAR-5 ovarian 60% | OVCAR-4 ovarian 60.2% | SK-OV-3 ovarian 71.1% | OVCAR-3 ovarian 56.3% | HS 578T breast 69.4% | NCI/ADR-RES ovarian 43.4% | T-47D breast 49.4% | BT-549 breast 65.9% | MCF7 breast 49.6% | HCT-116 colon 23.1% | HCC-2998 colon 67.2% | KM12 colon 27.2%
active: RPMI-8226 leukemia 2.47% | IGROV1 ovarian -36.7%

COc1ccc(NC(=S)/N=c2\oc3c(OC)cccc3cc2-c2cc3ccccc3[nH]2)cc1
inactive: SR leukemia 103% | RPMI-8226 leukemia 105% | OVCAR-8 ovarian 54.8% | OVCAR-5 ovarian 91.5% | OVCAR-4 ovarian 56.4% | SK-OV-3 ovarian 69.4% | IGROV1 ovarian 63.1% | OVCAR-3 ovarian 79.7% | HS 578T breast 36.4% | NCI/ADR-RES ovarian 56.7% | BT-549 breast 90.4% | MDA-MB-435 melanoma 77.2% | SW-620 colon 84.3% | MCF7 breast 81% | HCT-116 colon 64.7% | HCC-2998 colon 101% | KM12 colon 73.2%

CC(C)(C)c1cn2cccc(C(=O)N3CCN(CC(=O)Nc4ccc(Cl)cc4C(=O)c4ccccc4Cl)CC3)c2n1
inactive: SR leukemia 13.2% | RPMI-8226 leukemia 24.1% | OVCAR-8 ovarian 51% | OVCAR-5 ovarian 75.1% | OVCAR-4 ovarian 50.6% | SK-OV-3 ovarian 91.4% | IGROV1 ovarian 51.2% | OVCAR-3 ovarian 75.7% | HS 578T breast 32.2% | NCI/ADR-RES ovarian 39.5% | T-47D breast 31.8% | MDA-MB-435 melanoma 63.4% | SW-620 colon 60.6% | MCF7 breast 43.8% | HCT-116 colon 33.3% | KM12 colon 54.2%

O=C(O)C(Cc1ccccc1)N1C(=O)/C(=C/C(Cl)=C/c2ccc([N+](=O)[O-])cc2)SC1=S (stereo not given)
active: SR leukemia 5.32% | RPMI-8226 leukemia -6.22% | OVCAR-4 ovarian 7.24% | T-47D breast 1.08% | MDA-MB-435 melanoma -41.7% | SW-620 colon 5.12% | HCT-116 colon -59.5% | HCC-2998 colon 3.58%
inactive: OVCAR-8 ovarian 12.1% | OVCAR-5 ovarian 137% | SK-OV-3 ovarian 83.4% | IGROV1 ovarian 36.3% | OVCAR-3 ovarian 10.7% | HS 578T breast 44.6% | NCI/ADR-RES ovarian 68.7% | MCF7 breast 26.1% | KM12 colon 14.8%

O=C(Nc1ccccc1)OCC1OCOC(COC(=O)Nc2ccccc2)C1OC(=O)Nc1ccccc1 (stereo not given)
inactive: SR leukemia 18.1% | RPMI-8226 leukemia 40.1% | OVCAR-8 ovarian 32% | OVCAR-5 ovarian 52.5% | SK-OV-3 ovarian 91.5% | IGROV1 ovarian 70.8% | OVCAR-3 ovarian 28.8% | HS 578T breast 67.7% | NCI/ADR-RES ovarian 69.8% | BT-549 breast 93.5% | MDA-MB-435 melanoma 11.2% | MCF7 breast 16.5% | HCC-2998 colon 36.9% | KM12 colon 51.2%
active: OVCAR-4 ovarian -44.6% | SW-620 colon 8.17% | HCT-116 colon -51.6%

COc1cc(OC)c(C(=O)/C=C/c2ccc(C#N)cc2)c(OC)c1
inactive: OVCAR-8 ovarian 11.7% | OVCAR-5 ovarian 41.8% | OVCAR-4 ovarian 32.8% | SK-OV-3 ovarian 17.2% | IGROV1 ovarian 14% | HS 578T breast 32% | NCI/ADR-RES ovarian 24.1% | T-47D breast 18.5% | MCF7 breast 13.8% | HCT-116 colon 10.2% | HCC-2998 colon 36.8%
active: SR leukemia 6.75% | RPMI-8226 leukemia 4.28% | OVCAR-3 ovarian 8.04% | MDA-MB-435 melanoma 5.64% | SW-620 colon 9.15% | KM12 colon 7.74%

COc1cc(/C=C2\CCCC3=C2N=C2SC(C)=NN2C3c2cc(OC)c(OC)c(OC)c2)cc(OC)c1OC (stereo not given)
active: SR leukemia 4.78% | RPMI-8226 leukemia -25.6% | OVCAR-8 ovarian 4.84% | NCI/ADR-RES ovarian 8.69% | MDA-MB-435 melanoma -63.9% | HCT-116 colon -71.6% | KM12 colon -37.8%
inactive: OVCAR-5 ovarian 67.3% | OVCAR-4 ovarian 54.3% | SK-OV-3 ovarian 60.3% | IGROV1 ovarian 24.4% | OVCAR-3 ovarian 21.2% | HS 578T breast 25% | T-47D breast 37.6% | MCF7 breast 12.5% | HCC-2998 colon 55.4%

NC(=S)NN=C1CCCCC1
active: HCT-116 colon 8.08%
inactive: SR leukemia 72.1% | RPMI-8226 leukemia 68.8% | OVCAR-8 ovarian 68.6% | OVCAR-5 ovarian 104% | OVCAR-4 ovarian 53.6% | SK-OV-3 ovarian 73% | IGROV1 ovarian 83.7% | OVCAR-3 ovarian 38% | HS 578T breast 82.3% | NCI/ADR-RES ovarian 72.6% | BT-549 breast 85.6% | MDA-MB-435 melanoma 88.8% | SW-620 colon 69.1% | MCF7 breast 15.9% | HCC-2998 colon 105% | KM12 colon 107%

CCSc1nnc(NC(=O)Cc2ccc(Cl)cc2)s1
inactive: SR leukemia 103% | RPMI-8226 leukemia 116% | OVCAR-8 ovarian 113% | OVCAR-5 ovarian 97.1% | OVCAR-4 ovarian 107% | SK-OV-3 ovarian 106% | OVCAR-3 ovarian 106% | HS 578T breast 110% | NCI/ADR-RES ovarian 104% | T-47D breast 96.2% | MDA-MB-435 melanoma 98.9% | SW-620 colon 109% | MCF7 breast 101% | HCT-116 colon 105% | HCC-2998 colon 84.9% | KM12 colon 96.9%
active: IGROV1 ovarian -24.9%

O=C(CN1CCOCC1)Nc1ccc(-c2nc3ccccc3s2)cc1
inactive: SR leukemia 102% | RPMI-8226 leukemia 94% | OVCAR-8 ovarian 102% | OVCAR-5 ovarian 93.4% | OVCAR-4 ovarian 101% | SK-OV-3 ovarian 121% | IGROV1 ovarian 106% | OVCAR-3 ovarian 96.3% | HS 578T breast 110% | NCI/ADR-RES ovarian 105% | T-47D breast 93.3% | BT-549 breast 104% | MCF7 breast 48.8% | HCT-116 colon 96.1% | HCC-2998 colon 88% | KM12 colon 107%
